The structures appear in SMILES notation. The panel holds about 83,000 compounds, 20% with a hit somewhere; the sample as a whole holds those more often.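 Testing used 96-well plates and a 48-hour single-concentration exposure. Example: -40 means 40% of the starting cells died.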 A number with no mark means an inactive call. Active and inactive are the calls of the source. How the source made its calls: active means growth percent below 10; inactive means the rest.

Test systems include RPMI-8226 leukemia; OVCAR-8 ovarian; OVCAR-5 ovarian; OVCAR-4 ovarian; SK-OV-3 ovarian; IGROV1 ovarian; OVCAR-3 ovarian; HS 578T breast; NCI/ADR-RES ovarian; T-47D breast.
Common to all, as to assay: NCI-60 one-dose screen, 48 h (100 = growth as untreated, 0 = no growth, -100 = all killed)
What all share (conditions): 10 µM unless noted

`NCCNc1nc2ccc(F)cc2c2c(=O)c3cc(F)ccc3sc12`: the growth was 7.67% (active) with RPMI-8226 leukemia; 29.9% in the assay with OVCAR-8 ovarian; 81.2% in the assay on OVCAR-5 ovarian; 37.2% with OVCAR-4 ovarian; 77.6% with SK-OV-3 ovarian; 22.9% with IGROV1 ovarian. For the same compound, the growth is 38.1% with OVCAR-3 ovarian, 59.5% in the assay with HS 578T breast, 61.7% in the assay with NCI/ADR-RES ovarian and 33.7% in the assay on T-47D breast.
As to `Cc1ccc(S(=O)c2ccc([N+](=O)[O-])c3nonc23)cc1` (stereo not given), the growth in the assay on RPMI-8226 leukemia was 91.3%; in the assay on OVCAR-8 ovarian, 99.7%; with OVCAR-5 ovarian, 118%; with OVCAR-4 ovarian, 101%; in the assay on SK-OV-3 ovarian it was 112%; in the assay on IGROV1 ovarian it was 104%. Further, the growth in the assay on OVCAR-3 ovarian is 94.5%; in the assay with HS 578T breast it was 96.5%; in the assay with NCI/ADR-RES ovarian, 114%; in the assay with T-47D breast it was 59.1%.
`O=c1oc2ccc(I)cc2c(=O)n1-c1ccc(I)cc1F`: the growth is -31.2% (active) with RPMI-8226 leukemia; 9.03% (active) in the assay on OVCAR-8 ovarian; 27.1% in the assay with OVCAR-5 ovarian; 16.7% in the assay on OVCAR-4 ovarian; 0.665% (active) in the assay on SK-OV-3 ovarian; 15.9% with IGROV1 ovarian. Moreover, the growth in the assay on OVCAR-3 ovarian was 7.88% (active); in the assay with HS 578T breast it was -4.47% (active); with NCI/ADR-RES ovarian, 9.94% (active); in the assay on T-47D breast, -3.25% (active).
In the case of `CN1CCN(Cc2ccc(NC(=O)c3[nH]ncc3Nc3cc(OC4CCCC4)ncn3)cc2)CC1`, the growth was 16.9% with RPMI-8226 leukemia; 42.6% with OVCAR-8 ovarian; 50.5% in the assay with OVCAR-5 ovarian; 59.2% in the assay with OVCAR-4 ovarian; 4.89% (active) with SK-OV-3 ovarian; 35% with IGROV1 ovarian. For the same compound, the growth with OVCAR-3 ovarian was 11.2%; in the assay with HS 578T breast it was 32.8%; with NCI/ADR-RES ovarian it was 44%; with T-47D breast, 64.1%.
For the compound `CCC(C)(C)C(=O)O[C@H]1C[C@@H](C)C=C2C=C[C@H](C)[C@H](CC[C@@H]3CC=CC(=O)O3)[C@H]21`, the growth in the assay on RPMI-8226 leukemia is -16.7% (active); in the assay with OVCAR-8 ovarian it was 61.6%; in the assay with OVCAR-5 ovarian it was 142%; in the assay with OVCAR-4 ovarian, 106%; in the assay with SK-OV-3 ovarian it was 115%; with IGROV1 ovarian, 97.2%. The growth in the assay on OVCAR-3 ovarian was 51.2%; with HS 578T breast, 94.6%; with NCI/ADR-RES ovarian, 90.6%; in the assay with T-47D breast, 80.8%.
As for `Cc1[nH]c2ccccc2c(=O)c1CC=C(Cl)Cl`, the growth in the assay on RPMI-8226 leukemia is -20.7% (active); in the assay with OVCAR-8 ovarian it was -84% (active); with OVCAR-5 ovarian it was 40.1%; with OVCAR-4 ovarian, -18.6% (active); in the assay with SK-OV-3 ovarian it was 86.5%; with IGROV1 ovarian, 29.4%. Also, the growth in the assay with OVCAR-3 ovarian is 40.9%; in the assay on HS 578T breast it was 84.2%; in the assay with NCI/ADR-RES ovarian, 52.4%; in the assay with T-47D breast, -26.4% (active).
As for `CCOC(=O)C1=CN(C)C=C(C(=O)OCC)C1c1cc(Br)c(OCC)c(OC)c1`, the growth was 8.87% (active) in the assay on RPMI-8226 leukemia; 56.8% in the assay with OVCAR-8 ovarian; 63.5% with OVCAR-5 ovarian; 54.9% in the assay with OVCAR-4 ovarian; 86.4% with SK-OV-3 ovarian; 35.6% with IGROV1 ovarian. In addition, the growth with OVCAR-3 ovarian was 64.9%; in the assay on HS 578T breast, 62.9%; in the assay with NCI/ADR-RES ovarian it was 73%; with T-47D breast it was 74.9%.
As to `O=C(Nc1ccc(Cl)cc1)c1cc2ccccc2cc1OP(=O)(O)O`, the growth in the assay on RPMI-8226 leukemia was -10.1% (active); in the assay on OVCAR-8 ovarian, 27.9%; in the assay on OVCAR-5 ovarian it was 69.1%; with OVCAR-4 ovarian, 25%; with SK-OV-3 ovarian it was 19%; with IGROV1 ovarian it was -1.26% (active). Also, the growth is 10.7% in the assay with OVCAR-3 ovarian, 32.9% in the assay with HS 578T breast, 16.6% in the assay on NCI/ADR-RES ovarian and 25.4% with T-47D breast.
`CCOC(=O)c1c2c(c(C)n1Cc1ccc(OC)cc1)-c1oncc1CC2`: the growth in the assay with RPMI-8226 leukemia was 62.9%; with OVCAR-8 ovarian, 88.3%; in the assay with OVCAR-5 ovarian, 81.7%; with OVCAR-4 ovarian it was 89.6%; with SK-OV-3 ovarian it was 105%; with IGROV1 ovarian, 80.8%. Besides, the growth with OVCAR-3 ovarian is 98.5%; in the assay on HS 578T breast it was 69.7%; with NCI/ADR-RES ovarian, 85.8%; in the assay with T-47D breast, 90.5%.
Take `O=C(Nc1ccc(F)cc1F)c1cc(I)ccc1O`: the growth is -2.64% (active) in the assay on RPMI-8226 leukemia; 11.8% in the assay on OVCAR-8 ovarian; 32.6% in the assay on OVCAR-5 ovarian; 20.1% in the assay with OVCAR-4 ovarian; -13.8% (active) in the assay on SK-OV-3 ovarian; 22% with IGROV1 ovarian. The growth is 8.96% (active) in the assay with OVCAR-3 ovarian, 10% in the assay with HS 578T breast, 8.58% (active) with NCI/ADR-RES ovarian and -9.33% (active) in the assay on T-47D breast.
With `O=c1oc2ccc(Cl)cc2c(=O)n1-c1ccc(I)cc1F`, the growth in the assay on RPMI-8226 leukemia is -25.3% (active); in the assay on OVCAR-8 ovarian it was 8.73% (active); in the assay on OVCAR-5 ovarian, 23.1%; in the assay with OVCAR-4 ovarian, 16.1%; with SK-OV-3 ovarian it was 7.52% (active); in the assay with IGROV1 ovarian, 14.9%. For the same compound, the growth is 6.61% (active) in the assay on OVCAR-3 ovarian, -0.395% (active) with HS 578T breast, 5.51% (active) in the assay with NCI/ADR-RES ovarian and -6.79% (active) with T-47D breast.
`O=C(/C=C/c1cccc(Cl)c1)OCc1ccc2cc1OCC#C/C=C\C#CCO2`: the growth in the assay with RPMI-8226 leukemia was 83.8%; in the assay on OVCAR-8 ovarian it was 98.2%; in the assay with OVCAR-5 ovarian, 108%; in the assay with OVCAR-4 ovarian, 95.6%; with SK-OV-3 ovarian it was 105%; in the assay on IGROV1 ovarian, 92.2%. For the same compound, the growth was 116% in the assay on OVCAR-3 ovarian, 101% with HS 578T breast, 96.8% with NCI/ADR-RES ovarian and 84.8% in the assay on T-47D breast.
Consider `COc1c(B(O)O)cccc1-c1nc2ccc3[nH]ncc3c2c2c1C1CCC2C1` (stereo not given), for which the growth in the assay on RPMI-8226 leukemia was 39.7%; in the assay on OVCAR-8 ovarian, 59.9%; with OVCAR-5 ovarian, 113%; with OVCAR-4 ovarian, 115%; in the assay with SK-OV-3 ovarian, 39.8%; with IGROV1 ovarian, 76.1%. For the same compound, the growth is 59% in the assay with OVCAR-3 ovarian, 40.8% with HS 578T breast, 78.8% in the assay with NCI/ADR-RES ovarian and 101% in the assay with T-47D breast.
In the case of `COc1cc(C(=O)Nc2ccc(-c3nc4ccccc4[nH]3)cc2)cc(OC)c1OC`, the growth in the assay on RPMI-8226 leukemia was 19.2%; in the assay on OVCAR-8 ovarian, 27.1%; in the assay with OVCAR-5 ovarian, 83.5%; in the assay with OVCAR-4 ovarian, 61.6%; with SK-OV-3 ovarian, 56.1%; in the assay on IGROV1 ovarian, 46.8%. In addition, the growth with OVCAR-3 ovarian was 9.3% (active); with HS 578T breast, 72.5%; in the assay on NCI/ADR-RES ovarian, 52.5%; with T-47D breast it was 60%.

Source of the values: PubChem BioAssay (NCI).
